# Experimental data published in PubChem BioAssay (NCATS).
# Unmarked numbers belong to inactive results. Records with an inconclusive call do not appear. The list shows a part of the results. Where a call stands in place of a potency, no number is given. The source made the active and inactive calls. Unless noted, calls come from the whole dose curve; as a rule, active = well fitted curve in the direction sought with a large enough effect; inconclusive = small, poorly fitted or top-dose-only effect, or another doubt; inactive = no such curve, though single readings can be large; an effect the other way counts as inactive or inconclusive.
# What was measured:
# [1] = target: Tumor susceptibility gene 101 protein (Homo sapiens) (UniProt Q99816); assay: qHTS Assay for Iinhibitors of HIV-1 Budding by Blocking the Interaction of PTAP/TSG101: Hit Validation (AID 651600); note: nearly all actives have a fitted effect of over 70% in size; note: potency is the fitted concentration of half-maximal effect
# Chain of Tumor susceptibility gene 101 protein (Homo sapiens) (Q99816 whole entry, looked up, the tested form may be a part): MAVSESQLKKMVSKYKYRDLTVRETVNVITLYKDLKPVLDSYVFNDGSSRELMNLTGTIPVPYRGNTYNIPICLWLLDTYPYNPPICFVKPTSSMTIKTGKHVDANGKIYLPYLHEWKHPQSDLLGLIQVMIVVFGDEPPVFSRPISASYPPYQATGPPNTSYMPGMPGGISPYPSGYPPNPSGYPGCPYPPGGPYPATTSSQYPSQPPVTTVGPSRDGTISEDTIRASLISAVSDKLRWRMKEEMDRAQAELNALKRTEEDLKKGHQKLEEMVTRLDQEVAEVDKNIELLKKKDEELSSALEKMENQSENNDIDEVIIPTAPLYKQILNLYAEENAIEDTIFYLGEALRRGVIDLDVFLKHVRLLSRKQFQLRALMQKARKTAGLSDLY
# Procedure, shortened: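 Fluorescence polarization binding assay: Tsg101 binding domain (10 uM final) pre-dispensed with compounds, then FITC-labeled PTAP-motif peptide (50 nM final) added; 20 min at r.t. in HEPES pH 7.5 buffer with NaCl, Tween 20, EDTA, TCEP.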
# [2] = target: Rap guanine nucleotide exchange factor 3 (Homo sapiens) (UniProt O95398); assay: Confirmatory qHTS for antagonist of cAMP-regulated guanine nucleotide exchange factor 3 (EPAC1) (AID 1645880); conditions: EPAC1 Rap1B-BODIPY-GDP exchange, fluorescence; activity, negative = inhibition: at 115 µM (top of the series); note: nearly all actives have a fitted effect of over 55% in size; note: potency is the fitted concentration of half-maximal effect
# Chain of Rap guanine nucleotide exchange factor 3 (Homo sapiens) (O95398 whole entry, looked up): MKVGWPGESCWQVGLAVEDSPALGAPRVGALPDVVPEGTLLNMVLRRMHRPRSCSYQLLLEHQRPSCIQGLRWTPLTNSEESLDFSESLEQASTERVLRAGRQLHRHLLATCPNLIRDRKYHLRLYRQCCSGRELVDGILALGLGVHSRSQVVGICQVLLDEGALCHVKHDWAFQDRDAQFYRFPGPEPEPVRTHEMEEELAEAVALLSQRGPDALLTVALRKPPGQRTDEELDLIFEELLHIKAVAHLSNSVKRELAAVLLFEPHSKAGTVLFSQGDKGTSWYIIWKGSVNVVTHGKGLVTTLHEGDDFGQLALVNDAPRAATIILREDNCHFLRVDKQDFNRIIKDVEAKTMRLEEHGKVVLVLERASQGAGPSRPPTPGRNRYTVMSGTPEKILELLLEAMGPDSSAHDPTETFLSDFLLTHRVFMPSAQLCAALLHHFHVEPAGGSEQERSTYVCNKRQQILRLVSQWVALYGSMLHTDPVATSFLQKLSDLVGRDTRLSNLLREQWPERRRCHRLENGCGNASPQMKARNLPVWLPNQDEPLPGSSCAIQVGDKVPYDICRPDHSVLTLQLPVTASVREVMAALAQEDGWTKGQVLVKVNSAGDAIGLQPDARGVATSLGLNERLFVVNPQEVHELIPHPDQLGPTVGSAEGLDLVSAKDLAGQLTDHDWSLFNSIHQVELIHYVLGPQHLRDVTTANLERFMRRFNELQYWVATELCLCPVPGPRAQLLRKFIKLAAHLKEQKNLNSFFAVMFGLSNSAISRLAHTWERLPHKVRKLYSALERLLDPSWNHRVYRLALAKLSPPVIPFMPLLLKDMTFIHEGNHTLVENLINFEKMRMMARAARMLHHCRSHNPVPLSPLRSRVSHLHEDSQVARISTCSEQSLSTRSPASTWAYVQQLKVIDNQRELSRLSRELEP
# Procedure, shortened: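 Nucleotide exchange uses 100 nM EPAC1, 250 nM RAP1B-BODIPY-GDP and 50 uM GDP, with compounds in a concentration-titration series. After 5 min at room temperature, fluorescence (480 nm ex/540 nm em) is read every 5 min for 30 min. Data are normalized to control ATA and DMSO.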
# [3] = target: Rap guanine nucleotide exchange factor 4 (Homo sapiens) (UniProt Q8WZA2); assay: Confirmatory qHTS for agonist of cAMP-regulated guanine nucleotide exchange factor 4 (EPAC2) (AID 1645884);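 note: nucleotide exchange releases bodipy-GDP from Rap1 and this lowers its fluorescence; nearly all actives have a fitted effect of over 65% in size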; note: potency is the fitted concentration of half-maximal effect
# Chain of Rap guanine nucleotide exchange factor 4 (Homo sapiens) (Q8WZA2 whole entry, looked up): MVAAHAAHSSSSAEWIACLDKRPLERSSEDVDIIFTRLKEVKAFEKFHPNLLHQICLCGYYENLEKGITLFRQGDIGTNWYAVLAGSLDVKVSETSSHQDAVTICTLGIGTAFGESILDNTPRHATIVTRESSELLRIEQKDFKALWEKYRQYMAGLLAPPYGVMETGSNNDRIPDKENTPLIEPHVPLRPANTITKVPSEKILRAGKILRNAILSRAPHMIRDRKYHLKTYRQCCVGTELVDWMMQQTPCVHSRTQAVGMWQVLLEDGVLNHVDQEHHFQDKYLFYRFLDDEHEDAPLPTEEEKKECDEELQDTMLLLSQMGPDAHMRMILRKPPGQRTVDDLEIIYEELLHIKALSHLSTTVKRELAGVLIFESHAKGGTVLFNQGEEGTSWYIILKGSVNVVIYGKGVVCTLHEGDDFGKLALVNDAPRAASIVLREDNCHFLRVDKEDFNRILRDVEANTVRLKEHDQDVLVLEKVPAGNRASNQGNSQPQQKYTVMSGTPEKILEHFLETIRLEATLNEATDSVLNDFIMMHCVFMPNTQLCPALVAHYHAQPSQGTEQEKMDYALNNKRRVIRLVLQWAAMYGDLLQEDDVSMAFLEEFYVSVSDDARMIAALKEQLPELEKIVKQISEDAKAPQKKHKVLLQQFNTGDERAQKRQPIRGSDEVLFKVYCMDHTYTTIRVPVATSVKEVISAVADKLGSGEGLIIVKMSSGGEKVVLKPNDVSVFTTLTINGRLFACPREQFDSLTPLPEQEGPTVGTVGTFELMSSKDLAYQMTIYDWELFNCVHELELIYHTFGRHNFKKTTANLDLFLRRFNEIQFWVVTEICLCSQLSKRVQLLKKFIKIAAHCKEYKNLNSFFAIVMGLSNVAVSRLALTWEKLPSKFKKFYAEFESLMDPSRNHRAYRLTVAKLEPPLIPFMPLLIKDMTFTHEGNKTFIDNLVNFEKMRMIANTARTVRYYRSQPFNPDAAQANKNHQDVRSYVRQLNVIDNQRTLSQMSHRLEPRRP
# [4] = target: Rap guanine nucleotide exchange factor 4 (Homo sapiens) (UniProt Q8WZA2); assay: Confirmatory qHTS for antagonist of cAMP-regulated guanine nucleotide exchange factor 4 (EPAC2) (AID 1645885); note: nearly all actives have a fitted effect of over 25% in size; note: potency is the fitted concentration of half-maximal effect
# [5] = target: Rap guanine nucleotide exchange factor 3 (Homo sapiens) (UniProt O95398); assay: Counterscreen qHTS for antagonist of cAMP-regulated guanine nucleotide exchange factor 3 (EPAC1) (AID 1645888);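 note: fluorescence loss as bound BODIPY-GDP is released from Rap1B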
# Procedure, shortened: (§1)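 Measured: fluorescence of BODIPY-GDP bound to Rap1B, which falls as exchange proceeds. Conditions include 50 uM competing GDP, 5 and 30 min reads, and a later cAMP challenge for antagonist detection.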
# [6] = target: Rap guanine nucleotide exchange factor 3 (Homo sapiens) (UniProt O95398); assay: Counterscreen qHTS for agonist of cAMP-regulated guanine nucleotide exchange factor 3 (EPAC1) (AID 1645889); note: nearly all actives have a fitted effect of over 40% in size; note: potency is the fitted concentration of half-maximal effect
# Procedure, shortened: as §1
# [7] = Stat Signaling Pathway (AID 446; active = well fitted curve in either direction with a large enough effect, not every such curve was filed as active;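 note: ME-180 cervical cancer cells given 40 pM IL-6 alongside compound; SIE-controlled beta-lactamase reporter measured as 460/530 nm FRET emission ratio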)
# Procedure, shortened: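 Reporter line: ME-180 cervical carcinoma, SIE-beta-lactamase. Treatment: compound with 40 pM IL-6, 5 hrs, 37 C, in low-serum OPTI-MEM with 10 mM HEPES pH 7.3. Detection: 460/530 nm fluorescence.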
# [8] = target: Glucocorticoid receptor (Homo sapiens) (UniProt P04150); assay: GR-GFP Redistribution (AID 450;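 active = compounds whose dose series gives a full or clear partial fitted curve of increased nuclear translocation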; note: potency is the fitted concentration of half-maximal effect); conditions: U2OS GR-GFP nuclear translocation, laser cytometry, 2 h
# Chain of Glucocorticoid receptor (Homo sapiens) (P04150 whole entry, looked up): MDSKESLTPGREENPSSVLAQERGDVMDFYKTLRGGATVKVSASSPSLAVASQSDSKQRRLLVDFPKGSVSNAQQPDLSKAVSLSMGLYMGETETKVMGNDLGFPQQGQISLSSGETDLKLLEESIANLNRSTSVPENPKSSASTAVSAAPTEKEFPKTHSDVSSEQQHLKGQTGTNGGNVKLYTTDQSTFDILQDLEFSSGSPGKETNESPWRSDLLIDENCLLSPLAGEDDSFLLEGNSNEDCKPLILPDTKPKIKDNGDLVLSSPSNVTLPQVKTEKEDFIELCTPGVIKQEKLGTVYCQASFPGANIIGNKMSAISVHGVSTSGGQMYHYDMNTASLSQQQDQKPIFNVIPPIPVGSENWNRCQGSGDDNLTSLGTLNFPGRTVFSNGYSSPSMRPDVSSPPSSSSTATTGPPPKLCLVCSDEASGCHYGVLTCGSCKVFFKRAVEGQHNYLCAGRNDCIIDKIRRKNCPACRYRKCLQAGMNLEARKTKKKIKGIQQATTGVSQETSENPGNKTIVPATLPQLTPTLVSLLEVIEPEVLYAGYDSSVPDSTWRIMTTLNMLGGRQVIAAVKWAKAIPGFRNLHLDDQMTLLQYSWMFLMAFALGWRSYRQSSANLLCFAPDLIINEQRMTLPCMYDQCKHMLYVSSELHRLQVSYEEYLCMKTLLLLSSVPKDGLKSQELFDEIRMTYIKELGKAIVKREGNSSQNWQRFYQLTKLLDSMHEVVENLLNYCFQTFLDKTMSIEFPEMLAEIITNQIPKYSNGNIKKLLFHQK
# [9] = Counterscreen for APE1 Inhibitors: Fluorescent Dye Displacement Assay (AID 2564);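 note: loss of thiazole orange fluorescence as the dye is displaced from duplex DNA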
# Procedure, shortened: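 Compounds are scored by their ability to displace Thiazole Orange (250 nM) from a 50 nM TAMRA-tagged duplex bearing a tetrahydrofuran abasic site. Buffer is 50 mM Tris-HCl pH7.5, 50mM NaCl, 2 mM MgCl2, 0.01% Tween-20.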
# [10] = target: Endonuclease 4 (Escherichia coli (strain K12)) (UniProt P0A6C1); assay: Counterscreen for APE1 Inhibitors: qHTS Assay for Inhibitors of Endonuclease IV (AID 2565)
# Procedure, shortened: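 2 nM enzyme was preincubated with compounds for 15 min at room temperature in 50 mM Tris-HCl pH 7.5, 50 mM NaCl, 2 mM MgCl2, 1 mM DTT, 0.01% Tween-20. 50 nM THF-abasic TAMRA/BHQ-2 duplex substrate started the reaction.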
# [11] = target: DNA repair nuclease/redox regulator APEX1 (Homo sapiens) (UniProt P27695); assay: Confirmation qHTS Assay for Inhibitors of the Human Apurinic/apyrimidinic Endonuclease 1 (APE1) (AID 2572); conditions: purified APE1, fluorogenic abasic-site DNA cleavage; note: potency is the fitted concentration of half-maximal effect; nearly all actives have a fitted effect of over 30% in size
# Chain of DNA repair nuclease/redox regulator APEX1 (Homo sapiens) (P27695 whole entry, looked up): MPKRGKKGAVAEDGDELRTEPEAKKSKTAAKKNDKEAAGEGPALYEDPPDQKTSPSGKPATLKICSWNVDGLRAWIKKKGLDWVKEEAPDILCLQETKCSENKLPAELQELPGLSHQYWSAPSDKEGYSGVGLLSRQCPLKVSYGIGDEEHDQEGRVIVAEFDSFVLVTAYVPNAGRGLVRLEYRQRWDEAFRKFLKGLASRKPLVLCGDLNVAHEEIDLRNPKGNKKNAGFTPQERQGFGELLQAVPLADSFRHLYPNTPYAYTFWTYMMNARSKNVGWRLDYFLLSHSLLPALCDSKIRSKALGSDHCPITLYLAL
# Procedure, shortened: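 Fluorescence gain at 598 nm (Ex 525 nm) reports APE1 cleavage of a TAMRA/BHQ-2-labelled duplex carrying a tetrahydrofuran abasic site, 50 nM final. Activity taken as third-minus-first kinetic read after 15 min compound preincubation, room temperature.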
# [12] = target: DNA repair nuclease/redox regulator APEX1 (Homo sapiens) (UniProt P27695); assay: qHTS FP-Based Assay for Inhibitors of the Human Apurinic/apyrimidinic Endonuclease 1 (APE1) (AID 2573)
compound,measurement,setting,value
O=C1CCNc2ccc(-c3ccccc3)cc21,Potency,[1],8.19 µM (active)
same,Potency,[2],inactive
same,Potency,[3],112 µM (active)
same,Potency,[4],inactive
same,Potency,[5],inactive
same,Potency,[6],56.2 µM (active)
CC1=Nc2ccccc2/C1=C\c1nc(-c2ccccc2)oc1O,Potency,[2],inactive
same,activation,[3],"7.61% [at 17.1 µM, percent relative to cAMP agonist control]"
same,Potency,[4],inactive
same,"activity change, negative = inhibition",[5],-10.6% [at 30.8 µM]
same,activation,[6],18.1% [at 30.8 µM]
O=C(Cn1ccc(=O)[nH]c1=O)c1ccc([N+](=O)[O-])o1,Potency,[2],inactive
same,activation,[3],"15.2% [at 17.1 µM, percent relative to cAMP agonist control]"
same,Potency,[4],inactive
same,"activity change, negative = inhibition",[5],-11.8% [at 30.8 µM]
same,activation,[6],18.6% [at 30.8 µM]
CCN(CC)c1ccc2cc(-c3nnc(-c4ccncc4)o3)c(=O)oc2c1,outcome,[7],inactive
same,Potency,[8],3.51 µM (active)
N#Cc1c(-c2cccs2)nc(SCC(=O)c2ccc(Br)cc2)[nH]c1=O,outcome,[9],inactive
same,outcome,[10],inactive
same,Potency,[11],15.8 µM (active)
same,outcome,[12],inactive
CCN(CC)c1ccc2cc(C(=O)NNC(=O)c3ccc(S(=O)(=O)N4CCCCC4)cc3)c(=O)oc2c1,Potency,[2],inactive
same,Potency,[3],112 µM (active)
same,Potency,[5],inactive
same,Potency,[6],inactive
COC(=O)CCc1nc2cc(Cl)ccc2n(Cc2ccccc2)c1=O,Potency,[2],inactive
same,Potency,[3],inactive
same,Potency,[5],inactive
CCCN(CCC)c1ccc(/C=C/c2ccnc3ccccc23)cc1,Potency,[2],inactive
same,Potency,[4],inactive
O=C1c2ccccc2-c2onc3c(Br)cc(NC4CCCCC4)c1c23,Potency,[2],inactive
same,Potency,[3],inactive
same,Potency,[5],inactive
same,Potency,[6],inactive
CCSC1=NSC2=NC(=O)/C(=C\c3coc4ccccc4c3=O)C(=N)N12,Potency,[2],inactive
same,Potency,[4],inactive
same,"activity change, negative = inhibition",[5],72.5% [at 30.8 µM]
COc1ccc(-c2nn(-c3ccccc3)cc2/C=C2/SC(=S)N(CCC(=O)O)C2=O)cc1,Potency,[2],inactive
same,Potency,[4],inactive
COCc1c(C(=O)N2CCc3ccccc32)oc2ccccc12,Potency,[2],inactive
same,Potency,[3],112 µM (active)
same,Potency,[5],inactive
CC(C)CC(=NNC(=O)c1ccncc1)c1cc(Cl)ccc1O,Potency,[2],inactive
same,Potency,[3],100 µM (active)
same,Potency,[5],inactive
Cc1cc([N+](=O)[O-])c2[nH]c(C(=O)N/N=C/c3ccccc3C(=O)O)c(-c3ccccc3)c2c1,Potency,[2],67.5 µM (active)
same,Potency,[3],inactive
same,Potency,[6],inactive
CCCN1CC=C2C(C#N)=C(N)C(C#N)(C#N)C(c3cccc(OC)c3OC)C2C1 (stereo unspecified),Potency,[2],inactive
same,Potency,[4],12 µM (active)
same,Potency,[5],inactive
CC(=Nc1ccc(C)cc1C)c1sc2ccccc2c1O,Potency,[1],inactive
same,Potency,[2],inactive
same,Potency,[3],100 µM (active)
same,Potency,[5],inactive
COCCN1C(=O)/C(=C/c2ccc(N3CCCC3)cc2)SC1=S,Potency,[2],inactive
same,Potency,[3],112 µM (active)
same,Potency,[5],inactive
CN(C)c1ccc(-c2cc3ccccc3c(=O)o2)cc1,Potency,[2],inactive
same,Potency,[4],inactive
same,Potency,[5],inactive
CCCCNc1ccc2c3c(cccc13)C(=O)N(CCCC)C2=O,Potency,[1],4.11 µM (active)
same,Potency,[2],inactive
same,activation,[3],"-62.3% [at 17.1 µM, percent relative to cAMP agonist control]"
same,"activity change, negative = inhibition",[5],213% [at 30.8 µM]
same,Potency,[6],20 µM (active)
COc1ccc2c(c1)C(=O)CCC2c1ccccc1 (stereo unspecified),Potency,[2],inactive
same,Potency,[4],inactive
same,Potency,[5],inactive
CC(=O)CCc1oc2c([N+](=O)[O-])cccc2c1-c1ccc(C)o1,Potency,[2],inactive
same,Potency,[4],inactive
same,Potency,[5],inactive
O=C(NCc1cccc(F)c1)c1cccc2c1C(=O)c1ccc(N3CCOCC3)cc1S2(=O)=O,Potency,[2],inactive
same,Potency,[4],inactive
same,Potency,[5],inactive
